Compound activity deposited in PubChem BioAssay by National Center for Advancing Translational Sciences (NCATS).
This is a sample that favours compounds with a hit; in the whole collection about 5.8% have one here.
RORgamma inh: inhibitors of mouse ROR gamma transcriptional activity. Drosophila S2 Gal4-RORgamma UAS-luciferase reporter, 20 h. AID 2551. 5.4% of 310,000 active. Potency, µM (series often up to 53.6 µM), for the others: at the top dose activity change, negative = inhibition, actives largely listed as inhibitors. P51450; further: potency means the concentration at half of the fitted maximal effect; on the % scale 0 is the no-effect control and ±100 the full control effect; nearly all actives have a fitted effect of over 60% in size
Target sequence (P51450 whole entry, looked up, the tested form may be a part): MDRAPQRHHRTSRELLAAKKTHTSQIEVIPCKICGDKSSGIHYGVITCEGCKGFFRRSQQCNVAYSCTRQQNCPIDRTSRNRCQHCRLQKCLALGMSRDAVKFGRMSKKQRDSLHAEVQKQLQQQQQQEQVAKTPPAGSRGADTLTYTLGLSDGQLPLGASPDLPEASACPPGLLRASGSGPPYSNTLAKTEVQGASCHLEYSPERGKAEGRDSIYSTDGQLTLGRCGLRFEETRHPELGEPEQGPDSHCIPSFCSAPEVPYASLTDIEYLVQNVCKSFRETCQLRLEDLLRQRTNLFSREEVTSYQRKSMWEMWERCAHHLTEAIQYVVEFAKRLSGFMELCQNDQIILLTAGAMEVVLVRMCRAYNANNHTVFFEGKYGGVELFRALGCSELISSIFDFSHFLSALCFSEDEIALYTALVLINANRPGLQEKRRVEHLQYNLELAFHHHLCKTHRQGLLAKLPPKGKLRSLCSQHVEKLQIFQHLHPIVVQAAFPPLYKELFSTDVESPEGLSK
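Compounds are pin-transferred onto Drosophila Schneider cells expressing a copper-inducible Gal4–ROR gamma transactivation domain fusion. After 1 hr, copper sulfate is added to 700 uM final; luciferase is read 20 hr later.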
TRPV1 potentiator: human TRPV1 potentiation; potentiation, % at 8.33 µM; AID 540277; TRPV1-expressing cells, Fluo-8 calcium influx, capsaicin EC20 potentiation; Q8NER1; 0.02% of 320,000 active; in the data active means potentiation above about 80%; inconclusive means between about 30% and that limit; further: 0% is about no effect
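Cells expressing TRPV1 were dye-loaded with Fluo-8 and read kinetically: 10 s baseline, 3 min after compound (agonist portion), then 2 min after EC20 capsaicin (allosteric enhancer portion). Calcium-bound dye fluorescence at 480/520 nm.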
uPA surface inh: inhibitors of cell surface uPA generation. Potency, µM (highest dose often 38.3 µM), for inactives: top-dose activity change, negative = inhibition, actives largely listed as inhibitors. 0.31% of 330,000 active. cell surface uPA generation assay, qHTS; active means well fitted inhibition curve with a large enough effect; inconclusive means small, poorly fitted or top-dose-only effect; inactive means no such curve, though single readings can be large or run the other way; tested in mouse RAW 264.7 cells; further: potency means the concentration at half of the fitted maximal effect; on the % scale 0 is the no-effect control and ±100 the full control effect; nearly all actives have a fitted effect of over 55% in size
VP16 counter: inhibits Gal4-VP16 luciferase reporter, ROR gamma counter-screen. Drosophila S2 Gal4-VP16 UAS-luciferase, luminescence, 20 h. 3.5% of 310,000 active. Potency, µM (series often up to 53.6 µM), without a hit: top-dose activity, negative = inhibition, usual class: inhibitors;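 further: Gal4-VP16 expression switched on by copper sulfate through the metallothionein promoter; potency means the concentration at half of the fitted maximal effect; on the % scale 0 is the no-effect control and ±100 the full control effect; nearly all actives have a fitted effect of over 50% in size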
TRPV1 ag: human TRPV1 agonism; Q8NER1; TRPV1-expressing cells, Fluo-8 calcium influx, agonist mode; activation, % at 8.33 µM; 0.19% of 320,000 active; AID 540275; in the data active means activation above about 80%; inconclusive means between about 30% and that limit; further: 0% is about no effect
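Cells expressing TRPV1 were dye-loaded with Fluo-8 and read kinetically: 10 s baseline, 3 min after compound (agonist portion), then 2 min after EC20 capsaicin (allosteric enhancer portion). Calcium-bound dye fluorescence at 480/520 nm.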
The depositor's hits bear a star; ? = inconclusive; nt = not tested or not shown; [ ] = another dose, or the depositor's remark. Unless noted, the call rests on the fitted dose curve; in most records, active means well fitted curve in the direction sought with a large enough effect; inconclusive means small, poorly fitted or top-dose-only effect, or another doubt; inactive means no such curve, though single readings can be large; an effect the other way counts as inactive or inconclusive.

SMILES	RORgamma inh	TRPV1 potentiator	uPA surface inh	VP16 counter	TRPV1 ag
Cc1cc(C)c(C(=O)OCC(=O)Nc2cccc(S(=O)(=O)N3CCCCC3)c2)c(C)c1	nt	8.9	8.91µM*	nt	-1.7
COC(=O)c1ccc2c(=O)n(Cc3ccc(C(=O)NC(C)C)cc3)c(=S)[nH]c2c1	-14.9%	-1.4	0.3%	3.2%	-1.0
COC(=O)[C@H](COC(C)(C)C)NC(=O)O[C@@H]1C(=O)c2cc(OC)ccc2O[C@H]1c1cccc(OC)c1	13.5%	nt	nt	-22.3%	nt
Cn1c(/C=N/O)nc2ccccc21	-5.0%	-0.1	0.9%	-9.2%	4.5
CCCC(=O)Nc1cc(C(F)(F)F)ccc1N1CCOCC1	18.0%	-29.7	-2.4%	-4.1%[10 µM]	23.0
CC(C)C[C@H](NC(=O)c1nc[nH]c1C(=O)N[C@@H](CC(C)C)C(=O)OC(C)(C)C)C(=O)OCc1ccccc1	5.01µM*	5.3	?	7.08µM*	12.3
c1ccc(CCn2cnc3ccccc32)cc1	12.6µM*	0.4	-1.8%	?	22.6
Cc1c(Cl)cccc1NC(=S)N1CCC(C(N)=O)(N2CCCCC2)CC1	4.0%	-0.6	-4.2%	8.4%	4.2
Cc1cccn2c(=O)c3cc(C(=O)NCC4CCCO4)c(=N)n(CC4CCCO4)c3nc12 (configuration not stated)	-5.5%	-6.0	-6.0%	0.6%	8.9
COC(=O)N1C(=O)[C@@](c2ccccc2)(C2CCCC2)N1C(=O)OC	11.2µM*	19.7	7.08µM*	-3.0%	14.1
Cc1cccc(C(=O)OC(C)C(=O)Nc2ccc(S(=O)(=O)Nc3ncccn3)cc2)c1C (configuration not stated)	nt	0.4	-14.1%	nt	-0.2
Cc1cccc(CNc2ncnc3ccc(-c4cccc(NS(C)(=O)=O)c4)cc23)c1	17.1%	nt	nt	?	nt
CCC(C)NC(=S)N1CCN(C(c2ccccc2)c2ccccc2)CC1 (configuration not stated)	11.2µM*	-1.1	-5.3%	?	?
CCCn1c(NC(=O)C2COc3ccccc3O2)nc2ccccc21 (configuration not stated)	1.41µM*	-10.6	2.6%	1.41µM*	10.4
COC(=O)CNc1nc(-c2ccccc2F)nc2ccccc12	-3.4%[0.365 µM]	-0.7	-10.0%	nt	1.2
FC(F)Oc1ccc(NC(=S)NCc2cccnc2)cc1	17.3%	-16.6	3.1%	-18.0%	2.9
C/C(=N\Nc1nc2ccccc2[nH]1)c1ccc(C)o1	14.1µM*	-9.6	-21.2%	?	3.1
N#CCSc1nc2ccccc2c(=O)n1CCC(=O)NCCc1ccccc1	-0.4%	0.1	-9.0%	-3.7%	-0.7
CCn1cc(/C=N\NC(=O)c2ccc(Cl)cc2)cn1	11.2µM*	-1.2	-7.2%	-8.0%	2.8
Cc1ccc(C)c(NC(=S)N=Nc2c(O)n(C)c3ccc(S(=O)(=O)N4CCOCC4)cc23)c1	0.631µM*	5.8	?	1.12µM*	-0.1
CCCn1c(=S)[nH]c2cc(C(=O)N(CCO)Cc3ccccc3)ccc2c1=O	12.6µM*	-8.8	5.3%	?	-0.6
CCCCC(=O)NC(=S)NNC(=O)CCc1ccccc1	11.2µM*	-5.9	0.5%	-6.8%	-1.9
COc1ccccc1CNC(=O)CCc1ccccc1	?	-8.6	-7.7%	27.6%	0.4
CCCOc1ccc(CSCCNC(=S)Nc2ccccc2)cc1	2.82µM*	-13.9	-0.5%	?	?
CCOc1cc(/C=C\[N+](=O)[O-])ccc1OCC(=O)Nc1ccccc1C	1.12µM*	6.5	7.5%	1.78µM*	-3.5
SMILES	RORgamma inh	TRPV1 potentiator	uPA surface inh	VP16 counter	TRPV1 ag
O=C1NC(=S)N/C1=C/c1cccnc1	12.6µM*	-5.8	7.7%	-12.6%	2.5
CCCCC(=O)NC(c1ccccc1)c1ccc2cccnc2c1O (configuration not stated)	1.26µM*	-2.5	-13.6%	2.51µM*	2.4
CCOc1ccccc1Nc1nc(N)nc(CSc2nccc(C)n2)n1	-3.2%	7.0	-0.1%	-4.4%	-1.2
CCCCNC(=O)C(=O)NCC1CCCN1S(=O)(=O)c1cccs1 (configuration not stated)	nt	1.3	-0.5%	nt	-4.3
CSc1nnc(-c2cccn(Cc3cccc(Cl)c3)c2=O)o1	-0.3%	4.0	-0.5%	-12.8%	-5.4
CCOc1ccccc1N1CCN(C(=S)NC(=O)C23CC4CC(CC(C4)C2)C3)CC1	3.55µM*	15.2	-0.9%	3.55µM*	0.4
C=CCn1c(-c2cccn(Cc3cccc(Cl)c3)c2=O)n[nH]c1=S	12.6µM*	11.8	nt	?	-4.6
CCOC(=O)C(Cc1c[nH]c2ccccc12)NC(=O)c1ccccc1Br (configuration not stated)	8.91µM*	-5.8	0.4%	?	7.3
O=C(CSC(=S)N1CCCCC1)Nc1ncc2c(n1)CCCC2=O	34.4%	-4.7	1.4%	-9.7%	2.3
O=C(NNC(=O)c1ccc([N+](=O)[O-])cc1)c1ccc(Br)cc1	-10.9%	3.6	5.6%	-13.5%	3.6
COCCN(C(=O)COC(=O)CCSc1ccc(F)cc1)c1c(N)n(Cc2ccccc2)c(=O)[nH]c1=O	nt	8.1	-0.9%	nt	-2.7
C=CCn1c(-c2cccn(Cc3ccc(Cl)cc3Cl)c2=O)n[nH]c1=S	2.51µM*	4.6	nt	10µM*	-1.4
CC(=O)/C=C/n1c(=S)oc2ccccc21	2.82µM*	4.0	15.9%	3.16µM*	4.1
COc1ccc(/C=N/Nc2nc(-c3cccnc3)nc3ccccc23)cc1OC	-10.6%	1.4	-1.4%	-9.5%	3.7
Cc1cnc(CNc2ccnc(-c3cccnc3)n2)cn1	4.3%	nt	nt	-1.2%	nt
Cc1cccc(NC(=S)NC(=O)c2ccc(Br)o2)c1C	3.55µM*	6.4	-1.2%	?	9.9
Cc1ccc(/C=C/S(=O)(=O)NCc2ccc(F)cc2)cc1	-22.9%	-26.2	-1.8%	4.0%	?
CC(C)c1ccccc1NC(=S)NC1CCN(Cc2ccccc2)CC1	14.1µM*	-14.7	-5.1%	15.8µM*	18.3
COc1ccc(CNc2nc3ccccc3n2CCN2CCCCC2)cc1	15.8µM*	-17.5	0.6%	-5.0%	28.4
CCc1ccc(Nc2nnc(SCC(=O)Nc3cccnc3Cl)s2)cc1	11.2µM*	-1.3	-19.8%	?	?
Cc1ccc(-n2c(C)nc3c(cnn3-c3ccc(C)c(C)c3)c2=O)cc1C	?	-8.7	0.7%	-17.9%	5.3
C=C[C@](C)(O)CCC1C(=C)CC(O)C2C(C)(C)CCCC12C (some centres not stated)	18.2%	nt	nt	-27.5%	nt
CC(C)CC(=O)NC(=S)Nc1cccc(NC(=O)c2ccccc2)c1	?	1.5	6.4%	?	13.6
C=CCN(CC=C)C(=S)NC(=O)/C=C/c1ccc(C)cc1	6.31µM*	9.0	0.9%	?	13.2
CCOC(=O)N1CCC(N(CCN(C)C)C(=S)Nc2cc(Cl)cc(Cl)c2)CC1	10µM*	-5.9	1.3%	?	23.8
